PubChem BioAssay (NCATS)
Records with an inconclusive call do not appear. A call without a number means that no potency is given here. Activity calls are given as the source filed them. Calls follow the shape of the dose curve; as a rule, active = well fitted cell-killing curve with a large enough effect; inconclusive = small, poorly fitted or top-dose-only effect; inactive = flat fitted curve, though single readings scatter.

Assay: Vero cells viability qHTS for Zika virus inhibitors (AID 1347167)
Settings: cytotoxicity counter-screen (Zika); series mostly up to 45.9 µM
From the text: Avindra Nath, Ph.D., National Institute of Neurological Disorders and Stroke (NINDS), Bethesda, MD
Radhakrishnan Padmanabhan, Ph.D., Georgetown University (GU), Washington D.C.
Zika Virus causes congenital defects, including microcephaly and is associated with Guillain-Barre syndrome, eningoencephalitis and myelitis in infected adult. […] Using a target-based approach, we hope to establish a screening paradigm to uncover novel, cell-active NS2B-NS3 protease (Zika Virus) specific inhibitors from NCATS' collection of small molecules using qHTS.
Four assay panel was created to identify potential Zika Virus inhibitors. Namely, (1) GU unlinked NS2B-NS3 AMC tagged protease qHTS, (2) GU unlinked NS2B-NS3 Rhodamine tagged protease qHTS, (3) NINDS linked NS2B-NS3 AMC tagged protease qHTS, (4) NINDS linked NS2B-NS3 Rhodamine tagged protease qHTS. Identified inhibitors were screened against the Vero and HepG2 cell viability assays using CellTiter Glo to exclude cytotoxic compounds.
Early Translation Branch (ETB)
National Center for Advancing Translational Sciences (NCATS), Rockville, MD
National Institute of Health (NIH), Bethesda, Maryland
Vero and HepG2 Cell Viability Assay:
Vero and HepG2 cell cytotoxicity were determined using a luminescent readout with CellTiter Glo reagent (Promega, Madison, WI), which is based on measuring the ATP content within cells. Briefly, 4 microL of Vero or HepG2 cells at 2.5 x 10^5 cells/mL in DMEM containing 4% FBS were dispensed into 1536-well solid bottom tissue treated white plate using a Multidrop Combi dispenser (Thermo Scientific). Plates were incubated at 37 degrees C, 95% humidity, and 5% CO2 overnight to allow for cell attachment. Compounds were dissolved in DMSO at different concentrations and transferred via pintool (Wako Automation), for a final concentration of 0.029 µM - 57 microM. Plates were again incubated for 24 to 48 hours, followed by a 2 microL addition of CellTiter Glo. Finally, plates were incubated for 30 minutes at 37 degrees C and 5% CO2 before being read on a ViewLux (Perkin Elmer) for luminescence.
Potency is read from the fitted curve at half-maximal effect.

SMILES | Potency
O=C1NC(=O)c2cc(Nc3ccccc3)c(Nc3ccccc3)cc21 | inactive
C=CCN1CCc2c(cc(O)c(O)c2Br)[C@@H](c2ccccc2)C1 | inactive
O=c1[nH]c(=S)[nH]c(-c2ccccc2)c1Cc1c(O)ccc2ccccc12 | inactive
CCCC[C@@]1(C2CCCC2)Cc2cc(OCC(=O)O)c(Cl)c(Cl)c2C1=O | inactive
Cc1cccc(C(=O)NCN2CCN(c3ccccc3C#N)CC2)c1 | inactive
CCCc1c(OCCCOc2ccc(OCC(=O)O)cc2)ccc(C(C)=O)c1O | inactive
Cn1c(=O)c2[nH]c(-c3ccc(S(=O)(=O)O)cc3)nc2n(C)c1=O | inactive
CCc1ccc2c(-c3cccc(Cl)c3)nc(=O)n(CC)c2n1 | inactive
Cn1cc(C(F)(F)F)nc1-c1ccc(OCC(O)CNCCOc2ccc(O)c(C(N)=O)c2)cc1 (configuration not stated) | inactive
COc1cc2c(CCNC(C)=O)c[nH]c2cc1O | inactive
C/C(=C\c1ccc(C(=O)O)cc1)c1ccc2c(c1)C(C)(C)CCC2(C)C | inactive
CNC(=O)c1cc2c(cn1)[nH]c1ccccc12 | inactive
Nc1nc2ccc(Cl)cc2c2nc(-c3ccco3)nn12 | inactive
CCCCCCCC/C=C\CCCCCCCC(=O)NCCc1ccc(O)c(O)c1 | 8.27 µM (active)
O=C(O)c1ccccc1Nc1cccc(OCc2ccc3ccccc3n2)c1 | inactive
COc1ccccc1N1CCN(CCCNc2c(C)c(=O)n(C)c(=O)n2C)CC1 | inactive
Nc1ccc(-c2ccc3ccccc3n2)cc1 | inactive
